Data: publication PMC4552634, “A New Set of Chemical Starting Points with Plasmodium falciparum Transmission-Blocking Potential for Antimalarial Drug Discovery” (PLoS ONE, 2015)
Hit rate of the full screen: of about 13,000 compounds, about 3,200 (25%) showed an effect of 50% or more. The list shows a part of the results.

Each compound was assayed on P. falciparum stage V gametocytes. Settings: 48 h, 5 µM; inhibitor.
Design: BacTiter-Glo ATP luminescence viability of purified stage V gametocytes in 384-well plates, per cent inhibition versus DMSO

Compound | % Inhibition
COc1cc2c(cc1OC)-c1cc(=Nc3c(C)cc(C)cc3C)n(C)c(=O)n1CC2 [TCMDC-125545] | 16.19%
Cn1cc(CN2CCC(CCOC(c3ccccc3)c3ccccc3)CC2)cn1 [TCMDC-136046] | 75.05%
c1ccc(COc2ccc(Nc3ncnc4cnc(-c5ccc(CN6CCCCC6)o5)cc34)cc2)cc1 [TCMDC-137775] | -26.66%
Fc1cccc(Nc2nc(NCc3ccc4ccsc4c3)nc(Nc3cccc(F)c3)n2)c1 [TCMDC-135140] | 55.41%
Cc1cccc2nc(-c3ccc(-c4cccc(NC(=O)c5cncn5C)c4)s3)[nH]c12 [TCMDC-137068] | 78.66%
CCOc1ccc(-c2nonc2NC(=O)c2ccc(F)cc2)cc1OCC [TCMDC-125209] | 63.55%
CCNc1cc(C(=O)N[C@@H](Cc2ccccc2)[C@H](O)CNC(C)(C)CCCC(C)C)cc(N2CCCC2=O)c1 [TCMDC-138889] | 7.674%
Cc1cc(N[C@@H](CC(C)C)C(=O)NCCc2ccccc2)nc(Nc2ccccc2)n1 [TCMDC-134742] | -5.247%
COc1cc2nc(N3CCN(c4cc(C)ccc4C)CC3)nc(N)c2cc1OC [TCMDC-125298] | -12.09%
CC1(C)N=C(N)N=C(N)N1OCCNCc1ccc(Cl)cc1 [TCMDC-131628] | 11.83%
CN(Cc1cccc(F)c1)C1CCN(c2cc(NC(=O)c3ccc(F)cc3)ccn2)CC1 [TCMDC-135018] | 1.836%
Cc1cc(N[C@@H](Cc2ccccc2)C(=O)NCCOc2ccccc2)nc(NCCc2ccc(F)cc2)n1 [TCMDC-134789] | 64.78%
O=C(/C=C/c1ccc(CNCCN2CCOCC2)cc1)NCCc1ccccc1 [TCMDC-140901] | -18.05%
Cc1ncccc1C(=O)Nc1cccc(-c2cccc(-c3nc4c(C)cccc4[nH]3)c2)c1 [TCMDC-136861] | -23.88%
O=S(=O)(Nc1cccc(CCN2CCCCC2CCN2CCCC2)c1)c1ccc2ccccc2c1 (stereo not shown) [TCMDC-134091] | 64.43%
CC1(C)N=C(N)N=C(N)N1OCc1ccc2ccccc2c1 [TCMDC-125513] | 17.08%
COc1ccc(CNC2CCN(C)CC2)cc1-c1ccc(S(=O)(=O)NCCc2ccccn2)cc1 [TCMDC-132246] | 50.8%
Cc1cc(OCC2CCCN(c3ncc(C(=O)NC4CC4)cc3Cl)C2)ccc1F (stereo not shown) [TCMDC-134314] | 18.53%
CC(=O)N(C)c1ccc(C(=O)Nc2cccc(-c3cccc(-c4nc5c(C)cccc5[nH]4)c3)c2)cc1 [TCMDC-136850] | -24.43%
CCc1cn2c3c(cc(C(=O)N[C@@H](Cc4cc(F)cc(F)c4)[C@H](O)CNC4CC4)cc13)N(C)S(=O)(=O)CC2 [TCMDC-135673] | 30.94%
Cc1ccc(NC(=O)c2cn(-c3ccccc3)nc2-c2ccc(F)cc2)cc1[N+](=O)[O-] [TCMDC-125590] | -12.22%
O=C(/C=C/c1ccc(Cl)c(Cl)c1)NCCCCCN1CCC(NC(=O)Nc2ccc(OC(F)F)cc2)CC1 [TCMDC-135722] | -13.06%

Compound | % Inhibition
N#Cc1ccc(NC(=NCc2ccc(Cl)cc2Cl)Nc2cccc(Cl)c2Cl)c(O)c1 [TCMDC-140224] | -0.417%
CC[C@H]1CN2CC[C@H]1C[C@H]2[C@H](O)c1cc(-c2cccc(Cl)c2)nc2ccc(OC)cc12 [TCMDC-141215] | 86%
COc1ccc(-c2ccc(CNC3Cc4ccccc4C3)cc2)cc1S(=O)(=O)NCCN1CCCC1 [TCMDC-132472] | 95.39%
COc1ccc2nccc([C@H](O)CN3CCC(NCc4ccc5c(c4C)OCCO5)CC3)c2n1 [TCMDC-136066] | 21.32%
CC1(C)N=C(N)N=C(N)N1OCOc1ccc(Cl)cc1 [TCMDC-131734] | 26.86%
CCCCN1CC[C@@H](CCC(O)c2ccnc3ccc(OCCC(C)C)cc23)[C@@H](CC)C1 (stereo partly shown) [TCMDC-131481] | 66.25%
CCCN1CCN(Cc2ccc(C(=O)Nc3ccc(Cl)cc3)cc2)CC1 [TCMDC-136387] | 3.347%
CC(C)(CNC(=O)[C@@H]1CCCN(CCOc2ccc(Cl)cc2)C1)c1nc(-c2ccc(Cl)c(O)c2)c(-c2ccncc2)[nH]1 [TCMDC-141125] | 7.649%
CN(C)C(=O)CN1CCN(c2ncnc(N3CCc4c([nH]c5ccccc45)[C@@H]3c3ccc4c(c3)CCO4)n2)CC1 [TCMDC-138571] | 5.552%
O=C(Nc1cccc(CN2CCCN(Cc3cccc(O)c3)CC2)c1)c1cc2ccccc2s1 [TCMDC-141875] | -26.68%
O=C(Nc1ccc2c(c1)CCNCC2)c1ccc(-c2ccc(Cl)cc2)cc1 [TCMDC-141480] | 106.4%
Nc1c(Cl)cc(C(O)CNCCCCCCOCCc2ccc(O)cc2)cc1Cl (stereo not drawn) [TCMDC-132086] | 21.31%
COc1cccc2sc(N3CCN(C(=O)c4ccc([N+](=O)[O-])o4)CC3)nc12 [TCMDC-125150] | 57.22%
O=C(Nc1ccc(F)cc1)c1ccc(C(=O)NC2CCN(CC3CCCCC3)CC2)cc1 [TCMDC-136749] | -13.8%
CCN(CCCN1CCCCC1)c1cc(C)nc(Nc2ccc(Cl)cc2)n1 [TCMDC-137488] | -3.889%
Cc1[nH]c(C)c(-c2ccc(C#Cc3ccc(F)cc3F)cc2)c(=O)c1Br [TCMDC-134692] | 64.24%
Cn1cc(CCNc2ccnc(NCCc3coc4ccccc34)n2)c2ccccc21 [TCMDC-135121] | 46.44%
Cc1cccc(-c2cccc(CNc3nc(NCCc4ccc(O)cc4)nc(N4CCNCC4)n3)c2)c1 [TCMDC-133810] | 31.6%
Fc1cccc(COc2ccc(Nc3ncnc4sc(C#CCNC5CCC5)cc34)cc2Cl)c1 [TCMDC-138785] | 4.873%
O=C(/C=C/c1ccc(Cl)c(Cl)c1)NCCCCCN1CCCN(C(=O)Nc2ccc(Cl)cc2)CC1 [TCMDC-135748] | -7.449%
O[C@H](c1cc(C(F)(F)F)nc2c(C(F)(F)F)cccc12)[C@@H]1CCCCN1 [TCMDC-123920] | 23.74%
O=C1NCN(c2ccc(O)cc2)C12CCN(CCCC(c1ccc(F)cc1)c1ccc(F)cc1)CC2 [TCMDC-138052] | -32.4%

Compound | % Inhibition
Cn1cnc2c(Nc3ccncc3)nc(-c3ccc4ccccc4c3)nc21 [TCMDC-141131] | -3.392%
Oc1ccc(CCNCCCCCCNCCc2ccc(Cl)cc2)c(Cl)c1O [TCMDC-131266] | 111.4%
CCC(NC(=O)c1ccccc1NC(=O)c1ccc(C)cc1)C(=O)OC (stereo not shown) [TCMDC-124179] | 51.66%
CCOc1cc2c(cc1OCC)C(c1cc(OC)c(O)cc1Cl)NCC2 (stereo not shown) [TCMDC-124488] | -19.03%
O=C(/C=C/c1ccc(Cl)c(Cl)c1)N1CCC(CCN2CCC(c3nc4ccc(O)cc4[nH]3)CC2)CC1 [TCMDC-140127] | -21.57%
CCCCCCn1c(Sc2ccc(C#N)c([N+](=O)[O-])c2)nnc1-c1cccc(Cl)c1 [TCMDC-135594] | 24.59%
O=C(c1ccc([N+](=O)[O-])o1)N1CCC(Cc2ccc(C(F)(F)F)cc2)CC1 [TCMDC-124805] | 110.5%
Cc1ccc(Nc2nccc(NCC(O)c3cccc(C(F)(F)F)c3)n2)cc1 (stereo not shown) [TCMDC-136583] | -0.2999%
COc1cccc(NC(=O)[C@H](C(C)C)n2c(=O)[nH]c3ccccc3c2=O)c1 [TCMDC-125133] | 96.89%
O=C(NC1CCN(Cc2ccccc2)CC1)c1cccc(-c2cc3cc(Cl)c(Cl)cc3[nH]2)c1 [TCMDC-141290] | -1.614%
Cc1cc(NC2CCN(CC3CCCCC3)CC2)nc(Nc2ccccc2Cl)n1 [TCMDC-137017] | -7.805%
O=C(N[C@@H](Cc1cc(F)cc(F)c1)[C@H](O)CNCc1cccc(C(F)(F)F)c1)c1cc(C2CCCC2)cc(N2CCCC2=O)c1 [TCMDC-134677] | 4.624%
CN1CCN(CCCN(Cc2csc(-c3ccc(CNCc4ccccc4)cc3)n2)S(=O)(=O)c2ccc(F)cc2)CC1 [TCMDC-141601] | 76.11%
O=C(Nc1cccc(CN2CCCN(Cc3ccccc3)CC2)c1)c1ccc(-c2ccccc2)cc1 [TCMDC-134589] | -25.71%
NC(=O)CN1CC=C(c2c[nH]c3ccc(Br)cc23)CC1 [TCMDC-131969] | -24.55%
COc1cc(Nc2nccc(Nc3ccc4c(C)[nH]nc4c3)n2)cc2ccccc12 [TCMDC-138587] | -18.63%
Cc1nc2nc(N)nc(N)c2c(C)c1Cc1ccccc1Cl [TCMDC-137668] | -12.71%
CCn1ccc2c(N3CCCCS3(=O)=O)cc(C(=O)N[C@@H](Cc3ccccc3)[C@H](O)CNC(C)(C)c3cccc(C(F)(F)F)c3)cc21 [TCMDC-135317] | 87.8%
CCOC(=O)C(=CNc1ccc(Cc2cnc(N)nc2N)cc1CC)C(=O)OCC [TCMDC-137346] | 53.58%
O=C(Nc1ccc(N2CCN(Cc3ccccc3)CC2)cc1)c1cccs1 [TCMDC-124320] | -18.09%
